Test systems include SR leukemia; RPMI-8226 leukemia; OVCAR-8 ovarian; OVCAR-5 ovarian; OVCAR-4 ovarian; SK-OV-3 ovarian; IGROV1 ovarian; OVCAR-3 ovarian; HS 578T breast; NCI/ADR-RES ovarian; T-47D breast; BT-549 breast; MDA-MB-435 melanoma; SW-620 colon; MCF7 breast; HCT-116 colon; HCC-2998 colon; KM12 colon.
Common to all, as to assay: NCI-60 one-dose screen, 48 h (100 = growth as untreated, 0 = no growth, -100 = all killed)
What all share (details): 10 µM unless noted

Each structure is given as a SMILES string. The panel holds about 83,000 compounds, 20% with a hit somewhere; the sample as a whole holds those more often.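 The test compound was applied at a single concentration to cells in 96-well plates for 48 hours, and percent growth was recorded.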 Unmarked numbers belong to inactive results. Active and inactive are the calls of the source. The calls were made as follows: active = growth percent below 10; inactive = the rest.

The source of these data is PubChem BioAssay (NCI).

For `COc1ccc(S(=O)(=O)Oc2ccc(-c3sc4cc(OS(=O)(=O)c5ccc(OC)cc5)ccc4c3C(=O)c3ccc(OCCN4CCCCC4)cc3)cc2)cc1`, the growth in the experiment with SR leukemia is 102%; in the experiment on RPMI-8226 leukemia it was 109%; with OVCAR-8 ovarian, 108%; in the experiment with OVCAR-5 ovarian, 95.7%; with OVCAR-4 ovarian, 97.7%; in the experiment with SK-OV-3 ovarian, 95.9%. Moreover, the growth with IGROV1 ovarian was 99.3%; in the experiment with OVCAR-3 ovarian, 100%; with HS 578T breast, 107%; in the experiment with NCI/ADR-RES ovarian, 110%; in the experiment on T-47D breast, 94.2%; with BT-549 breast, 94.1%. Besides, the growth in the experiment on MDA-MB-435 melanoma is 105%; in the experiment on SW-620 colon, 108%; with MCF7 breast, 91.3%; in the experiment on HCT-116 colon, 98.8%; in the experiment with HCC-2998 colon it was 105%; in the experiment with KM12 colon, 99.1%.
In the case of `Cc1nn(-c2ccccc2)c(Oc2ccccc2)c1/C=N/NC(=O)Cn1c(=O)sc2ccccc21`, the growth in the experiment on SR leukemia was 38.2%; with RPMI-8226 leukemia, 33.8%; in the experiment with OVCAR-8 ovarian it was 48.8%; with OVCAR-5 ovarian it was 81.5%; in the experiment with OVCAR-4 ovarian, 44.1%; in the experiment on SK-OV-3 ovarian it was 61%. Besides, the growth is 54.4% in the experiment with IGROV1 ovarian; 61.6% in the experiment on OVCAR-3 ovarian; 67.6% in the experiment on HS 578T breast; 44.4% with NCI/ADR-RES ovarian; 14.7% in the experiment with T-47D breast; 25.6% with BT-549 breast. Also, the growth in the experiment with MDA-MB-435 melanoma is 54.3%; in the experiment with SW-620 colon, 72%; with MCF7 breast it was 25.4%; with HCT-116 colon it was 38.1%; with HCC-2998 colon, 72.2%; in the experiment with KM12 colon it was 56%.
In the case of `CCOc1cc(\C=N/N=C(N)/C(N)=N\N=C/c2ccc(O)c(OCC)c2)ccc1O`, the growth is 88.8% in the experiment on SR leukemia; 94.8% in the experiment with RPMI-8226 leukemia; 67.9% in the experiment with OVCAR-8 ovarian; 115% with OVCAR-5 ovarian; 105% in the experiment with OVCAR-4 ovarian; 113% in the experiment with SK-OV-3 ovarian. Further, the growth was 129% in the experiment on IGROV1 ovarian; 113% in the experiment with OVCAR-3 ovarian; 113% in the experiment with HS 578T breast; 98.7% in the experiment on NCI/ADR-RES ovarian; 47.4% in the experiment on T-47D breast; 93.1% with BT-549 breast. For the same compound, the growth is 98.7% with MDA-MB-435 melanoma; 108% in the experiment on SW-620 colon; 91.5% with MCF7 breast; 99.6% in the experiment on HCT-116 colon; 98.6% in the experiment with HCC-2998 colon; 101% with KM12 colon.
Turning to `COc1cc2nc3cc([N+](=O)[O-])ccc3c(NCCCNCCO)c2cc1OC`, the growth is -12.4% (active) in the experiment with SR leukemia; -1.84% (active) in the experiment on RPMI-8226 leukemia; -28.9% (active) in the experiment with OVCAR-8 ovarian; -15.2% (active) in the experiment with OVCAR-5 ovarian; -47.2% (active) in the experiment with OVCAR-4 ovarian; -59% (active) in the experiment on SK-OV-3 ovarian. For the same compound, the growth in the experiment on IGROV1 ovarian was -29.9% (active); with OVCAR-3 ovarian, -44.6% (active); in the experiment with HS 578T breast it was -16.1% (active); with NCI/ADR-RES ovarian, 93.3%; with T-47D breast, -30.1% (active); with BT-549 breast, -73.4% (active). Also, the growth was -100% (active) with MDA-MB-435 melanoma; -25% (active) with SW-620 colon; -28.5% (active) with MCF7 breast; -33.7% (active) in the experiment with HCT-116 colon; -47.9% (active) in the experiment on HCC-2998 colon; -33.6% (active) with KM12 colon.
For the compound `C=CCn1c(SCC(=O)Nc2ccc(C(=O)/C=C/c3cc(OC)c(OC)c(OC)c3)cc2)nnc1-c1cc(-c2ccc(S(N)(=O)=O)cc2)nc2ccccc12`, the growth with SR leukemia is 28.1%; with RPMI-8226 leukemia, 4.9% (active); with OVCAR-8 ovarian, 57.2%; with OVCAR-5 ovarian, 123%; with OVCAR-4 ovarian, 83.7%; with SK-OV-3 ovarian, 111%. Moreover, the growth was 80.4% in the experiment on IGROV1 ovarian; 81.1% in the experiment with OVCAR-3 ovarian; 108% in the experiment with HS 578T breast; 103% in the experiment on NCI/ADR-RES ovarian; 81.1% in the experiment on T-47D breast; 75.2% in the experiment on BT-549 breast. For the same compound, the growth in the experiment on MDA-MB-435 melanoma was 80.2%; in the experiment with SW-620 colon, 76.8%; in the experiment with MCF7 breast it was 26.5%; in the experiment with HCT-116 colon it was 17.2%; in the experiment with HCC-2998 colon it was 105%; with KM12 colon, 59.8%.
Consider `C=C(C)[C@@H]1CCC[C@]2(C(=O)OC)CC[C@]3(C)[C@@H](CC[C@@H]4[C@@]5(C)CCCNC(C)(C)[C@@H]5CC[C@]43C)[C@@H]12`, for which the growth was 54.5% with SR leukemia; 75.7% in the experiment on RPMI-8226 leukemia; 89.6% in the experiment with OVCAR-8 ovarian; 86.4% in the experiment on OVCAR-5 ovarian; 88.1% in the experiment with OVCAR-4 ovarian; 95.8% in the experiment on SK-OV-3 ovarian. Also, the growth is 65.3% in the experiment with IGROV1 ovarian; 74.4% in the experiment on OVCAR-3 ovarian; 87.4% with HS 578T breast; 98.8% with NCI/ADR-RES ovarian; 75.9% in the experiment on T-47D breast; 93.9% in the experiment on BT-549 breast. The growth in the experiment on MDA-MB-435 melanoma was 92.9%; in the experiment on SW-620 colon it was 86.7%; in the experiment on MCF7 breast, 86.5%; with HCT-116 colon, 93.3%; with HCC-2998 colon, 96.3%; with KM12 colon it was 85.8%.
For the compound `COc1ccc(C(=O)/C=C/Nc2cc(-c3ccccc3)nn2-c2ccccc2)cc1`, the growth is 99.3% in the experiment on SR leukemia; 94.9% in the experiment on RPMI-8226 leukemia; 95.9% in the experiment with OVCAR-8 ovarian; 94.2% in the experiment on OVCAR-5 ovarian; 98.7% in the experiment with OVCAR-4 ovarian; 97.6% with SK-OV-3 ovarian. Besides, the growth was 97.8% in the experiment on IGROV1 ovarian; 109% with OVCAR-3 ovarian; 107% in the experiment with HS 578T breast; 93.2% in the experiment with NCI/ADR-RES ovarian; 82% in the experiment on T-47D breast; 103% in the experiment on BT-549 breast. For the same compound, the growth with MDA-MB-435 melanoma was 99.2%; in the experiment with SW-620 colon, 84.2%; with MCF7 breast it was 87.9%; in the experiment with HCT-116 colon, 85.9%; in the experiment with HCC-2998 colon it was 99.4%; in the experiment on KM12 colon, 99.9%.
For `c1ccc2c(-c3cnn4cc(-c5ccc(N6CCNCC6)cc5)cnc34)ccnc2c1`, the growth in the experiment with SR leukemia was -19.1% (active); with RPMI-8226 leukemia, -52.8% (active); in the experiment on OVCAR-8 ovarian, -46.9% (active); in the experiment on OVCAR-5 ovarian it was -85.3% (active); in the experiment on OVCAR-4 ovarian, -65.8% (active); in the experiment with SK-OV-3 ovarian, -86.4% (active). Further, the growth is -79.7% (active) in the experiment with IGROV1 ovarian; -83.2% (active) in the experiment on OVCAR-3 ovarian; -68.7% (active) with HS 578T breast; -42.5% (active) with NCI/ADR-RES ovarian; -45.9% (active) in the experiment on T-47D breast; -80.9% (active) with BT-549 breast. The growth is -99.4% (active) in the experiment with MDA-MB-435 melanoma; -52.3% (active) in the experiment on SW-620 colon; -64.1% (active) in the experiment with MCF7 breast; -98.4% (active) in the experiment with HCT-116 colon; -63.8% (active) with HCC-2998 colon; -72.7% (active) with KM12 colon.
